# Experimental data as given in paper PMC5540273 (PLoS ONE, 2017).
# Several values for one entry are separate records, joined by “and”; a condition that tells them apart may be missing. Equal entries are not always repeated. Where two headings read alike, the source gives them in different places.
# Assays:
# MARK3 = details: concentration: 1 μM, replicates: in singlicate; n = 1
# MARK4 = details: concentration: 1 μM, replicates: in singlicate, n = 1
# MAST1 = details: concentration: 1 μM, replicates: in singlicate, n = 1
# MEK1 = test system: T1, MEK1; details: concentration: 1 μM, replicates: in singlicate, n = 1
# T1 construct: gene MAP2K1
# MEK2 = test system: T2, MEK2; details: concentration: 1 μM, replicates: in singlicate, n = 1
# T2 construct: gene MAP2K2
# MEK3 = test system: T3, MEK3; details: concentration: 1 μM, replicates: in singlicate, n = 1
# T3 construct: gene MAP2K3
# MEK4 = test system: T4, MEK4; details: concentration: 1 μM, replicates: in singlicate, n = 1
# T4 construct: gene MAP2K4
# MEK5 = test system: T5, MEK5; details: concentration: 1 μM, replicates: in singlicate, n = 1
# T5 construct: gene MAP2K5
# MEK6 = test system: T6, MEK6; details: concentration: 1 μM, replicates: in singlicate; n = 1
# T6 construct: gene MAP2K6
# MELK = details: concentration: 1 μM, replicates: in singlicate, n = 1
# 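Also: KINOMEscan kinase panel screen.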
SMILES,%Inh (MARK3),%Inh (MARK4),%Inh (MAST1),%Inh (MEK1),%Inh (MEK2),%Inh (MEK3),%Inh (MEK4),%Inh (MEK5),%Inh (MEK6),%Inh (MELK),%Inh (MARK4; 1 µM),%Inh (MAST1; 1 µM),%Inh (MEK1; 1 µM),%Inh (MEK2; 1 µM),%Inh (MEK3; 1 µM),%Inh (MEK4; 1 µM),%Inh (MEK5; 1 µM),%Inh (MELK; 1 µM)
CSc1nn2c(=O)cc(N3CCOCC3)nc2n1Cc1cccc(Cl)c1Cl [GSK2347225],2%,3%,0%,0%,5%,0%,33%,48%,0%,18%,–,–,–,–,–,–,–,–
COc1ccc(Nc2nccc(N3CCC(NC(=O)Nc4ccc5c(c4)OCO5)C3)n2)cc1 (stereo not shown) [GSK1379745],13%,9%,0%,0%,0%,0%,25%,32%,0%,0%,–,–,–,–,–,–,–,–
O=C(NCCCN1CCCC1=O)c1cnc(NCc2cc(Cl)ccc2Cl)nc1NC1CCNCC1,0%,0%,0%,0%,3%,0%,0%,0%,0%,0%,–,–,–,–,–,–,–,–
O=C(Nc1ccccc1)Nc1ccc(Oc2ccc3nccn3n2)cc1,9%,7%,0%,17%,32%,0%,0%,0%,0%,10%,–,–,–,–,–,–,–,–
COc1cc2ncnc(Nc3ccc(OCc4ccccc4Br)c(Cl)c3)c2cc1OC.Cl [GI261590],1%,11%,0%,19%,13%,0%,0%,98.9%,0%,0%,–,–,–,–,–,–,–,–
CC(C)(C)c1ccc(-n2cnc3c(N)ncnc32)cc1 [SKF-97263],0%,0%,0%,0%,10%,0%,21%,44%,0%,13%,–,–,–,–,–,–,–,–
COc1ccc(-c2nc3n(c2-c2ccncc2)CCC3)cc1 [SKF-104493],0%,–,–,–,–,–,–,–,0%,–,17% and 0%,49% and 11%,0% and 12%,29% and 5%,1% and 0%,67% and 12%,24% and 0%,0% and 15%
NC(=O)c1sc(-n2cnc3ccccc32)cc1OCc1ccccc1F [GSK1024306],0%,1%,11%,0%,0%,0%,20%,69%,0%,23%,–,–,–,–,–,–,–,–
Cn1cc(-c2ccc3c(c2)CCN3C(=O)Cc2cccc(C(F)(F)F)c2)c2c(N)ncnc21 [GSK2606414],0%,7%,0%,0%,0%,0%,22%,6%,0%,8%,–,–,–,–,–,–,–,–
CC(=O)Nc1n[nH]c2ncc(-c3ccccc3)cc12 [SB-548492],0%,8%,42%,23%,35%,19%,21%,87%,0%,21%,–,–,–,–,–,–,–,–
Cc1cccc(-c2nc(Nc3ccc4[nH]nnc4c3)c3ccccc3n2)n1 [GW867587],18%,3%,17%,7%,16%,5%,0%,19%,0%,0%,–,–,–,–,–,–,–,–
Cl.Cl.c1ccc(-c2cc3ccncc3cc2OC2CCNCC2)cc1 [GSK1122999],0%,5%,0%,0%,5%,0%,23%,16%,0%,17%,–,–,–,–,–,–,–,–
Cc1cc(N2CCC(NS(=O)(=O)c3ccc(F)cc3)CC2)nc(Nc2cccc(C#N)c2)n1.O=C(O)C(F)(F)F [GSK1653537],0%,9%,0%,0%,0%,0%,78%,19%,62%,5%,–,–,–,–,–,–,–,–
Nc1nc(-c2ccc3c(N)n[nH]c3c2)cc(N2CCCCC2)n1 [GSK2228768],0%,0%,0%,0%,0%,2%,0%,8%,0%,0%,–,–,–,–,–,–,–,–
Cc1ccc(NC(=O)c2cccc(C#N)c2)cc1-c1ccc(C(=O)Nc2ccncc2)cc1 [GSK1398463],0%,0%,17%,0%,10%,0%,0%,4%,31%,0%,–,–,–,–,–,–,–,–
Cl.c1ccc(Cn2ncc3cc(Nc4ncnc5ccccc45)ccc32)cc1 [GW273749],0%,0%,0%,0%,7%,0%,0%,99.7%,6%,0%,–,–,–,–,–,–,–,–
Clc1cccc(-c2nc(Nc3ccncc3)c3ccccc3n2)c1 [GW873004],32%,23%,53%,10%,21%,0%,0%,14%,0%,31%,–,–,–,–,–,–,–,–

SMILES,%Inh (MARK3),%Inh (MARK4),%Inh (MAST1),%Inh (MEK1),%Inh (MEK2),%Inh (MEK3),%Inh (MEK4),%Inh (MEK5),%Inh (MEK6),%Inh (MELK),%Inh (MARK4; 1 µM),%Inh (MAST1; 1 µM),%Inh (MEK1; 1 µM),%Inh (MEK2; 1 µM),%Inh (MEK3; 1 µM),%Inh (MEK4; 1 µM),%Inh (MEK5; 1 µM),%Inh (MELK; 1 µM)
Cn1ccc2ncnc(Nc3ccc(Oc4cccc(Cl)c4)c(Cl)c3)c21,0%,9%,0%,29%,31%,1%,17%,99.6%,27%,0%,–,–,–,–,–,–,–,–
COc1ccc(-c2oc3ncnc(N)c3c2-c2ccc(OC)cc2)cc1 [SB-589132],2%,0%,53%,0%,0%,0%,0%,88%,0%,8%,–,–,–,–,–,–,–,–
Cc1ccc(O)cc1Nc1cc(C(F)(F)F)nc2ccc(-c3ccncc3)cc12 [GW630823],0%,4%,0%,0%,5%,0%,0%,0%,0%,0%,–,–,–,–,–,–,–,–
Nc1n[nH]c2nnc(-c3ccccc3)cc12 [SB-517389],0%,0%,0%,0%,0%,0%,24%,38%,0%,0%,–,–,–,–,–,–,–,–
c1ccc(-c2ccc3c(-c4ccnc(Nc5ccc6c(c5)OCCO6)n4)cnn3n2)cc1 [GW818941],0%,9%,8%,17%,3%,0%,9%,5%,0%,0%,–,–,–,–,–,–,–,–
FC(F)(F)c1ccc(-c2nn3ncccc3c2-c2ccnc(Nc3cccc(C(F)(F)F)c3)n2)cc1 [GW828205],13%,0%,12%,4%,28%,0%,0%,4%,0%,0%,–,–,–,–,–,–,–,–
Fc1ccc(Nc2nccc(-c3c(-c4ccc(Cl)cc4)nn4ncccc34)n2)cc1F [GW829058],34%,25%,26%,29%,42%,27%,30%,14%,13%,0%,–,–,–,–,–,–,–,–
CCn1c(-c2ccncc2)nc2cnccc21 [SB-735216],96.1%,8%,37%,5%,11%,34%,7%,25%,0%,0%,–,–,–,–,–,–,–,–
COc1cc2c(Nc3cccc(NC(=O)c4ccccc4)c3)ncnc2cc1OCCCN1CCOCC1 [GSK223810],0%,22%,0%,0%,3%,7%,4%,80%,0%,15%,–,–,–,–,–,–,–,–
CC(C)(C)OC(=O)NC1CCCN(c2cc(-c3ccc4c(N)n[nH]c4c3)nc(N)n2)C1 (stereo not shown) [GSK2286096],0%,0%,0%,100%,0%,0%,7%,30%,0%,0%,–,–,–,–,–,–,–,–
CSc1ccc(NC2=C(c3ccccc3Cl)C(=O)NC2=O)cc1 [SB-342411],0%,13%,0%,14%,3%,0%,0%,5%,76%,4%,–,–,–,–,–,–,–,–
O=C(Nc1n[nH]c2nc(-c3ccco3)c(Br)cc12)c1ccc(CN2CCCC2)cc1.O=C(O)[C@H](O)[C@@H](O)C(=O)O [SB-742352],0%,2%,6%,0%,0%,0%,0%,83%,0%,3%,–,–,–,–,–,–,–,–
CC(C)N1CCC(n2cnc(-c3ccc(F)cc3)c2-c2ccnc(N)n2)CC1 [SB-223132],14%,15%,0%,0%,22%,0%,0%,31%,3%,8%,–,–,–,–,–,–,–,–
COc1ccc(NC(=O)c2ccc(-c3cc(-c4nnc(C)o4)ccc3C)cc2)cc1 [GW595885],0%,0%,5%,0%,0%,0%,9%,0%,0%,0%,–,–,–,–,–,–,–,–
CCC(CC)(CC)n1cnc2c(N)ncnc21 [SKF-97620],34%,37%,32%,10%,21%,36%,43%,45%,14%,0%,–,–,–,–,–,–,–,–
CN1CCC(n2cnc(-c3ccc(F)cc3)c2-c2ccnc(NC3CCNCC3)n2)CC1 [SB-229482],0%,6%,27%,0%,0%,18%,0%,0%,0%,0%,–,–,–,–,–,–,–,–
Cl.c1ccc(Cn2ccc3cc(Nc4ncnc5ccccc45)ccc32)cc1 [GW275568],1%,30%,0%,14%,6%,11%,19%,84%,5%,9%,–,–,–,–,–,–,–,–
